# Source: PubChem BioAssay (several laboratories)
# In the library only some 27% were active in any assay of this set; here they are far more common.
# Cav3 T inh: human Cav3.2 channel inhibition, primary screen | O95180 | Cav3.2-expressing cells, Fluo-4 calcium fluorescence FDSS; stronger effect = lower value | B-score at 10 µM | actives 4% (n = 100,000);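 active = single-dose well whose peak fluorescence ratio is a statistical outlier from its plate by either plate-standardised score or position-corrected B-score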
# Target sequence (O95180 whole entry, looked up): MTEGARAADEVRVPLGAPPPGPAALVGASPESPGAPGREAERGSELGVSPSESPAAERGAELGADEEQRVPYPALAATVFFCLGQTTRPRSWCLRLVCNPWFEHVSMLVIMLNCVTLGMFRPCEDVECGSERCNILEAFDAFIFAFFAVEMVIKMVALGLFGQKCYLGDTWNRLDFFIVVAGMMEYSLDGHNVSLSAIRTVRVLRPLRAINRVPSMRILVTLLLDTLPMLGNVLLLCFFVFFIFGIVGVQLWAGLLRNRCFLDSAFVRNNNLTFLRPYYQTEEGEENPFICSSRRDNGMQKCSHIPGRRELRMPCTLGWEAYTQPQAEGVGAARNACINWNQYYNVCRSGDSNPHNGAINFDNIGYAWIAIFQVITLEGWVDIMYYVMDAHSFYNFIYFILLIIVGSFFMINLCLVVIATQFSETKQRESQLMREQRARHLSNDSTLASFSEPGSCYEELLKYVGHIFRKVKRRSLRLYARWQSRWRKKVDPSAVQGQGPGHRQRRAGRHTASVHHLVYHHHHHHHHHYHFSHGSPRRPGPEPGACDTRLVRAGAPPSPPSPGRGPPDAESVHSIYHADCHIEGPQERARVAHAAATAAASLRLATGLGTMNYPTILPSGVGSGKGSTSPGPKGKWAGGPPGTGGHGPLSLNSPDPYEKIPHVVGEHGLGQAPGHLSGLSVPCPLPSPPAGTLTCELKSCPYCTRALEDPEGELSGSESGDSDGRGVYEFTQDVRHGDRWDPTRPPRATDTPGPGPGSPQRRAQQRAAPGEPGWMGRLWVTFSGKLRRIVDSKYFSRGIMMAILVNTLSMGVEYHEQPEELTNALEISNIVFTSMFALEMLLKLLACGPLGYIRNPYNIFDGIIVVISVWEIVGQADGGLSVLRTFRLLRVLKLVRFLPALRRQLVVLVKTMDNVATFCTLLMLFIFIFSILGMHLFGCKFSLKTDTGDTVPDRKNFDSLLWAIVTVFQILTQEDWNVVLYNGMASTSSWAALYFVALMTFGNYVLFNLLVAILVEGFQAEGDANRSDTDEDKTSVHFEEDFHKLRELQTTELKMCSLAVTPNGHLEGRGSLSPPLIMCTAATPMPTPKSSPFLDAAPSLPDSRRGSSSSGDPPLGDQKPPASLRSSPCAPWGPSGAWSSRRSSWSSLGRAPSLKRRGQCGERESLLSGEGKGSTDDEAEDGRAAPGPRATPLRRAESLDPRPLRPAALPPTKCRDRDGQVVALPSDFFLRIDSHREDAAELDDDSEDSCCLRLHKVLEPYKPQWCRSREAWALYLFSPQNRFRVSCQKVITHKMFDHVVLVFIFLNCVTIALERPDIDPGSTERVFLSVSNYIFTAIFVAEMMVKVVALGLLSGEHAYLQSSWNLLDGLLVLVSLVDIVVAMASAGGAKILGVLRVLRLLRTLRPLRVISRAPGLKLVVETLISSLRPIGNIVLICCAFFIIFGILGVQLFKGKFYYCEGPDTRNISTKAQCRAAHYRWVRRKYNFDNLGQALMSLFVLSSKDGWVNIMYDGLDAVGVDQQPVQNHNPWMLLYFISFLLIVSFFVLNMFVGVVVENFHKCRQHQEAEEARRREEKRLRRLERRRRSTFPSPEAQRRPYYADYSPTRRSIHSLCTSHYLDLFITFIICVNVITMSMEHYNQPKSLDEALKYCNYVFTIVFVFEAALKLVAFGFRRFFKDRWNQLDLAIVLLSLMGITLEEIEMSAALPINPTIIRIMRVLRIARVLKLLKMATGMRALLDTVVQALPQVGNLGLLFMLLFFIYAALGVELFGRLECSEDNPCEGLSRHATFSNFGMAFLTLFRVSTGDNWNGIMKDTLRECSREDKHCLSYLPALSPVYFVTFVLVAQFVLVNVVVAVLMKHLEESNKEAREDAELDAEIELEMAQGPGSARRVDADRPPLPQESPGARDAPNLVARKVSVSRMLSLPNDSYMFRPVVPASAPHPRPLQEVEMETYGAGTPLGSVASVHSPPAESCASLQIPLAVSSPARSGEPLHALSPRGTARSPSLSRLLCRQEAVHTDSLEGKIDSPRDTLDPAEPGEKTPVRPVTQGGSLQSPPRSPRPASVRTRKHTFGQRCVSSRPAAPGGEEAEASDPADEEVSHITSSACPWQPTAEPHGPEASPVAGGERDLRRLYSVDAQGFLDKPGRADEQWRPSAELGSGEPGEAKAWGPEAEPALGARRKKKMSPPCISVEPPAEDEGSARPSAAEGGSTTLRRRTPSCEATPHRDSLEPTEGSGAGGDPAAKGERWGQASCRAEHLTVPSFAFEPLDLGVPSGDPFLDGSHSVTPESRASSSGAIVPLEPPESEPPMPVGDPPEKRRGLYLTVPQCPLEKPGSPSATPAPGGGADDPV
# CYP2C19 act: activators of human cytochrome P450 2C19; P33261; activation factor at 5 µM; 96,000 tested, under 10 active; recombinant CYP2C19, luciferin-H EGE luminescence; stronger effect = higher value; 0 = fully inhibited enzyme, 1 = untreated enzyme;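 active = activation factor of at least 2 at 5 µM in the primary screen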;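 note: 0 = wells with 2.5 mM tranylcypromine and 1 = vehicle-only wells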
# CYP2C9 activ: increases human cytochrome P450 2C9 activity; P11712; recombinant CYP2C9, luciferin-H conversion, luminescence; stronger effect = higher value; factor 1 = untreated enzyme, 0 = blocked; activation factor at 5 µM; actives 1.4% (n = 96,000);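 active = activation factor of 2 or more for CYP2C9 at a 5 µM dose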;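 note: 0 = sulfaphenazole-blocked wells and 1 = vehicle-only wells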
# CYP2C19 inh: human CYP2C19 inhibition; P33261; CYP2C19 Supersomes, luciferin-H EGE luminescence, 30 min; inhibition, % at 5 µM; actives 21% (n = 96,000); AID 778;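 active = CYP2C19 inhibition above a set limit at 5 µM in the primary screen, cut at about 50% in these data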;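 note: plate controls were negative control wells for no effect and 2.5 mM tranylcypromine positive control for full effect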
# CYP2C9 inh: blocks human cytochrome P450 2C9 | P11712 | inhibition, % at 5 µM | actives 20% (n = 96,000) | CYP2C9 Supersomes, luciferin-H conversion, luminescence;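 active = blocking of liver enzyme CYP2C9 beyond about 50% at 5 µM, limit read from the data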
# * hit, by the source's call; · = not tested or not shown.
SMILES,Cav3 T inh,CYP2C19 act,CYP2C9 activ,CYP2C19 inh,CYP2C9 inh
O=C(CSCc1cnn(-c2ccccc2)c1-n1cccc1)NCc1cccs1,-6.3*,0.5,0.2,53*,81*
S=C(c1ccccc1)N(c1ccccc1)c1ccccc1,-2.4,0.1,0.7,94*,31
Clc1ccccc1OCCN1CCCCC1,-1.4,0.6,1,44,3
Cc1ccc2ccc(C3C(=O)c4ccccc4C3=O)nc2c1,-1.9,·,·,·,·
O=c1c2ccccc2n(Cc2ccccc2F)c(=O)n1Cc1ccccc1F,·,1.1,1.2,-14,-20
CCCn1cnc2cc(NCc3ccccn3)ccc21,0.66,0.8,0.9,20,14
O=[N+]([O-])c1cccnc1N1CCC(c2cc(-c3ccc(Cl)cc3)n[nH]2)CC1,-1.7,0.8,0.6,20,40
CCOC(=O)c1c(C)n(CCNC(C)=O)c2ccc(O)cc12,0.78,0.4,0.6,60*,44
CCCCn1c(NC(C)CC)nc2c1c(=O)[nH]c(=O)n2C (stereo unspecified),1.4,0.9,0.5,9,53*
CCn1c(SCC(=O)Nc2ccc(OC)c(OC)c2)nnc1-c1cccs1,0.27,0.9,0.9,5,7
Cc1ccc(NC(=O)Cc2nnc(SCC(=O)c3ccc(Br)cc3)n2C)cc1,-1.1,1,1.1,1,-7
CC(C)CNC(=S)NNC(=O)c1csc2ccccc12,-1,0.8,1.1,24,-8
COc1ccc2nc(NC(=O)C3CCN(S(=O)(=O)c4cccs4)CC3)sc2c1,-1.9,0.2,0.3,84*,67*
Cc1ccc(N2CC(C(=O)NCc3ccc4c(c3)OCO4)CC2=O)cc1C (stereo unspecified),0.0099,0.9,2.2*,8,-124
Cn1c(NCCCO)nc2c(c1=O)C1(CCCCC1)Cc1ccccc1-2,-1.9,0.2,0.2,78*,83*
Cc1cccc(C)c1NC(=O)NC1(C(=O)NCCCN2CCOCC2)CCCCC1,0.29,·,·,·,·
CC1CCC(Nc2nnnn2-c2ccccc2)CC1 (stereo unspecified),2.5,1.1,1.1,-7,-11
CCC(Oc1ccccc1)C(=O)Nc1nnc(C(F)(F)F)s1 (stereo unspecified),-1.3,0.8,0,16,97*
O=C(CSc1nnc(Cc2cccs2)n1Cc1ccco1)Nc1cc(Cl)cc(Cl)c1,-4.3*,0.7,0.5,25,48
COc1ccc(-c2nnc3sc(-c4cccs4)nn23)cc1OC,1.6,0.8,0.8,25,23
CN(C)C(/C=C/Nc1ccc(F)cc1F)=C(C#N)C#N,-0.62,0.5,0.8,49,24
CC(C)Oc1cc(NC(=O)CS(=O)CC(=O)Nc2cccc(C(F)(F)F)c2)c(Cl)cc1Cl (stereo unspecified),-3.8*,0.9,0.9,10,8
O=C(CCN1C(=O)c2ccccc2S1(=O)=O)Nc1nc2c(s1)CCCC2,-2.3,0.2,0.1,84*,88*
Oc1c(Cl)cc(Cl)cc1C=Nc1ccc(Br)cc1,-7.6*,0.9,0.9,9,12
CSc1ccc(S(=O)(=O)NCc2ccc(Cl)cc2Cl)cc1,-0.16,0.1,2.4*,86*,-136
SMILES,Cav3 T inh,CYP2C19 act,CYP2C9 activ,CYP2C19 inh,CYP2C9 inh
O=C1Nc2ccccc2C(O)(C(=O)NCc2ccc3c(c2)OCO3)N1c1ccccc1 (stereo unspecified),-0.78,0.8,1,21,-4
Cn1c(CN2CCN(c3ccc(Cl)cc3)CC2)nc2ccccc21,-1.4,0.4,0.9,64*,15
Cc1ccc(CCNC(=O)CCNS(=O)(=O)c2ccc3c(c2)oc(=O)n3C)cc1,-0.086,0.4,1,58*,0
O=C(CN1CCN(S(=O)(=O)c2ccccc2)CC1)NC(=O)NC1CCCCC1,1,0.5,0.3,55*,74*
COc1nc(N(CC(N)=O)S(=O)(=O)c2ccccc2)nc(C)c1Cl,0.33,·,·,·,·
COc1cccc(NC(=O)N2CCOCC2)c1,0.91,1,1,0,-1
O=C1CC(C2CCCO2)C(=O)N1c1cccc(Cl)c1 (stereo unspecified),-0.061,1,1.2,-3,-17
CCOC(=O)N1CCN(C(=O)CN(c2ccc3c(c2)OCO3)S(C)(=O)=O)CC1,0.54,0.6,1.1,38,-10
C=CCN=C1SC(CC)C(=O)N1S(=O)(=O)c1ccc(C)cc1 (stereo unspecified),0.29,0.2,0.6,84*,42
CCOC(=O)C1CCN(S(=O)(=O)Cc2ccccc2)CC1,-0.82,0.6,0.3,45,69*
COC(=O)c1cccc(NC(=O)CSc2nnc(COc3ccc(C#N)cc3)n2-c2ccccc2)c1,0.97,0.6,0.3,39,69*
